Marburg entry inh: blocks Marburg virus binding to or entry into cells. 1.8% of 300,000 active. Marburg virus pseudotyped entry inhibition, cell reporter. AID 540276. Potency, µM (titrated, usually from 37.8 µM), for the others: at the highest dose activity change, negative = inhibition, hits mostly inhibitors; calls by dose curve; tested in HEK293 cells; also: potency is read from the fitted curve at half-maximal effect; % is scaled to controls: 0 for no effect and ±100 for the full control effect
HCV inh: blocks hepatitis C virus; AID 651820; 3.4% of 340,000 active; Huh7.5.1 HCVcc-Cre infection, luciferase reporter, 44 h; Potency, µM (top dose mostly 41.8 µM), inactives show top-dose activity change, negative = inhibition, most hits filed as inhibitors; active = well fitted inhibition curve with a large enough effect; inconclusive = small, poorly fitted or top-dose-only effect, or another doubt; inactive = no such curve, though single readings can be large or run the other way; also: potency is read from the fitted curve at half-maximal effect; % is scaled to controls: 0 for no effect and ±100 for the full control effect
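Compounds are dispensed onto cells plated 4 h earlier at 1,000 per well, with HCVcc-Cre virus (about 0.5 moi) added next. Following 44 h of culture, luminescent signal is measured for 15 sec after 15 min with substrate at room temperature.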
LASV entry inh: Lassa virus entry inhibition | Lassa virus pseudotype entry inhibition, cell reporter | Potency, µM (doses to about 37.9 µM), without a hit: at the top dose activity change, negative = inhibition, most hits filed as inhibitors | 1.2% of 300,000 active; calls by dose curve; tested in HEK293 cells; also: potency is read from the fitted curve at half-maximal effect; % is scaled to controls: 0 for no effect and ±100 for the full control effect; nearly all actives have a fitted effect of over 50% in size
Cycloheximide cs: counter-screen hit for Shiga toxin inhibitors, cycloheximide; cell reporter, cycloheximide protein synthesis inhibition counterscreen; max response, %; 12% of 300,000 active; AID 2314; in the data active = max response mostly above about 13%, no sharp cut-off; inactive = mostly below about 14%; also: read at 38.3 µM for the half of the compounds with a filed dose; 0% is about no effect
Shiga toxin inh: blocks Shiga toxin action in Vero cells | inhibition, % at 38.7 µM | Vero cells, Shiga toxin protein synthesis inhibition reporter | 9.2% of 290,000 active; in the data active = inhibition mostly above about 28%, no sharp cut-off; inactive = mostly below about 43%; also: 0% is about no effect
FMDV inh: antivirals against foot and mouth disease virus; FMDV antiviral cell-based qHTS; Potency, µM (top dose mostly 57.9 µM), for inactives: at the top dose activity change, negative = inhibition, most hits filed as inhibitors; 1.2% of 410,000 active; AID 1159524; calls by dose curve; tested in HEK293T cells; also: read-out not given here; potency is read from the fitted curve at half-maximal effect; % is scaled to controls: 0 for no effect and ±100 for the full control effect; nearly all actives have a fitted effect of over 45% in size
Numbers without * were called inactive; ? = inconclusive; / = not tested or not shown; + = active, no number; [ ] = another dose, or the depositor's remark. In the library only some 13% were active in any assay of this set; here they are far more common.

SMILES | Marburg entry inh | HCV inh | LASV entry inh | Cycloheximide cs | Shiga toxin inh | FMDV inh
Cc1cccc(-n2c(=O)c3c4c(sc3n3c(C)nnc23)CCCC4)c1 | / | / | -5%[46.1 µM] | / | / | 0%
CSc1ccccc1COC(=O)Nc1ccccc1C | ? | -21% | -24%[46.1 µM] | 29* | 36 | 3%
COc1ccc(C(C)NC(=O)c2ccncc2)cc1OC (stereo unspecified) | 5%[46.1 µM] | 9% | -2%[46.1 µM] | -1 | -13 | 5%
CCSc1nc(-c2cccc(Cl)c2)nc2c1Cc1c(CO)cnc(C)c1O2 | / | / | 27%[46.1 µM] | / | / | -23%
CCCNC(=O)C1CCN(c2cc(C)nc3c(-c4ccc(OC)c(OC)c4)c(C)nn23)CC1 | -7%[46.1 µM] | / | 6%[46.1 µM] | / | / | 0%
O=[N+]([O-])c1cccc(CNC2CCCCCC2)c1 | ? | 16% | -10% | -4 | -6 | -19%
CC(C)Oc1ccc(Br)cc1C(=O)N/N=C/c1c[nH]c2ccccc12 | ? | 10µM* | -13%[46.1 µM] | 4 | -6 | -9%
CCOc1ccc2oc(C(=O)NC3CC(C)(C)NC(C)(C)C3)c(C)c2c1 | ? | 13µM* | -13% | -1 | 6 | -5%
COc1ccc(NC(=O)c2cc3ccccc3cc2O)cc1 | 1.1µM* | ? | -38% | 33* | 62* | -1%
O=C(Nc1ccc(Oc2ccccc2)cc1)C1CCN(S(=O)(=O)c2ccccc2)CC1 | 3%[46.1 µM] | / | -1%[46.1 µM] | / | / | ?
COC(=O)c1nc(-c2ccc3c(n2)C(=O)C(N)=C(OC)C3=O)c(N)c(-c2ccc(OC)c(OC)c2O)c1C | ? | 2.2µM* | ? | 11 | -7 | ?
Cc1nn(C)c(C(=O)NC(=S)Nc2ccccc2Br)c1Cl | / | -17% | / | 22* | 17 | 24%
CC1CCCCN1S(=O)(=O)c1ccc(C(=O)N(CCCN(C)C)c2nc3ccc(Br)cc3s2)cc1 (stereo unspecified) | ? | ? | ? | 13 | -3 | ?
C(=N\NC1=NCCCCC1)/c1c[nH]c2ccccc12 | 1%[46.1 µM] | -21% | 5% | 21* | 32 | 32%
O=C(Nc1cnc2ccccc2c1)c1cccnc1 | / | -6% | / | 23* | 64 | 6%
CCOc1ccccc1NC(=O)Nc1ccncc1 | -6%[46.1 µM] | ? | 6%[46.1 µM] | 5 | 14 | -5%
Cc1ccccc1OCCNc1cc(N2CCCCC2)ccc1[N+](=O)[O-] | -2%[46.1 µM] | 14µM* | -17% | -2 | 10 | -8%
O=C(Oc1cccc(Nc2ncnc3ccccc23)c1)c1cccnc1 | 11%[46.1 µM] | 3% | 22%[46.1 µM] | 7 | 16 | -14%
Nc1ccc(Br)c2cccnc12 | ? | ? | -1% | 8 | 13 | -7%
Cc1cc(C)n(CC(O)COc2ccccc2[N+](=O)[O-])n1 (stereo unspecified) | ? | 1% | 22% | 28* | 29 | 20%
O=C(NCc1cccs1)c1cc(-c2cccc(Cl)c2)on1 | ? | 18% | 10% | 26* | 44* | 41%
O=C(Nc1ccccc1)c1cc2c(=O)c3ccccc3oc2nc1C(F)(F)F | -28% | 0% | 0% | -1 | -3 | -10%
Cc1ccc2c(c1)N(CC(=O)NC1CCCC1)C(=O)C(C)O2 (stereo unspecified) | -8%[46.1 µM] | 6% | 8% | -6 | -9 | 18%
COc1ccc(NS(=O)(=O)c2ccc(N3CCOCC3)c(NC(=O)c3ccco3)c2)cc1 | -8%[46.1 µM] | -27% | ? | -2 | -1 | 65%
COc1cc(-c2nc3oc4ccccc4c(=O)c3c(=O)n2Cc2ccco2)cc(OC)c1OC | 7.9µM* | -16% | 6.3µM* | 22* | 40* | 0%
SMILES | Marburg entry inh | HCV inh | LASV entry inh | Cycloheximide cs | Shiga toxin inh | FMDV inh
C#C[C@]1(O)CC[C@H]2[C@H]3CCC4=Cc5oncc5C[C@]4(C)[C@@H]3CC[C@]21C | 21µM* | / | / | / | / | -30%
CC(C)(C)c1cc(C(=O)N2CCc3ccccc3C2)ccn1 | / | 2% | / | 13 | 3 | 1%
CCc1ccccc1NC(=O)C1(C)Cc2ccccc2C(=O)O1 (stereo unspecified) | 0%[46.1 µM] | / | 15%[46.1 µM] | / | / | -23%
Cc1ccc(N2CC(NC(=O)Cc3cccs3)CC2=O)cc1C (stereo unspecified) | / | / | -4%[46.1 µM] | / | / | 2%
CN1C(=O)/C(=C/c2ccccc2Cl)Sc2ccc(C(=O)NCc3cccnc3)cc21 | ? | -39% | ? | 9 | 17 | 40µM*
COc1ccc(NC(=O)NNC(=O)COc2ccc3ccccc3c2)cc1OC | 5% | 16% | 1% | 0 | -6 | -26%
COc1ccc(N2CCN(c3cc(C)c4ccc(C)cc4n3)CC2)cc1 | ? | -15% | ? | -1 | -12 | ?
CCN(CC)C(=O)Oc1ccc2c(c1)O/C(=C\c1ccco1)C2=O | ? | ? | 30%[46.1 µM] | 27* | 49* | 7%
CCN(CC)c1ccc(NC(=O)c2ccc(NC(=O)C3CCCO3)cc2)c(C)c1 (stereo unspecified) | -11% | -28% | 6% | -1 | -3 | -21%
O=C(Nc1ccccn1)c1ccc2c(c1)OCCO2 | ? | -10% | ? | 26 | 39 | ?
CC1=C(C(=O)N2CCOCC2)CC(CC(=O)NCC2CCCCC2)C(=O)N1Cc1ccccc1 (stereo unspecified) | / | / | / | / | / | -28%
CC1CC2(CCCCC2)Nc2c1ccc1ccccc21 (stereo unspecified) | 6% | -8% | -8% | -3 | 14 | -18%
CCCNC(=S)N1CCN(c2nc(C)nc3sc4c(c23)CCCC4)CC1 | ? | ? | ? | 1 | -13 | -28%
Cc1cc(NC(=O)c2cccs2)ncc1NC(=O)C(C)C | -2% | 13% | ? | 38* | 39* | 30%
CCn1c(CC(=O)Nc2ccccc2C)nnc1SCC(=O)NC1CCCC1 | 0%[46.1 µM] | 18% | -7%[46.1 µM] | 21* | 19 | 6%
S=C(NCc1ccccn1)NN=Cc1ccccn1 | ? | ? | 13µM* | / | / | 8%
Cc1cc(C)cc(OCCOc2cccc(C=C3C(=O)NC(=O)NC3=O)c2)c1 | / | 3% | / | 18* | 55* | 30%
O=C(OCc1nnc(-c2ccccc2)o1)c1ccc(-n2cnnn2)cc1 | 23%[46.1 µM] | 0% | ? | / | / | -8%
COc1ccc(-n2c(Cc3cccn3C)nnc2SCC(=O)N2CCCc3ccccc32)cc1 | -4% | / | 22%[14.3 µM] | -4 | -11 | 21%
CCCN(CC(=O)Nc1ccc(Cl)cc1Cl)C(=O)/C=C/c1ccco1 | ? | ? | ? | 77* | 174* | 4%
Cc1ccc(S(=O)(=O)N2CCCCC2)cc1NC(=O)COC(=O)c1cccn1C | / | 13µM* | / | / | / | -26%
COc1ccc(/C=C/c2noc(-c3ccccc3O)n2)cc1 | ? | -4% | 11µM* | 56* | 83* | 0%
CCN(CC)CCOc1ccc(/C(=C(/Cl)c2ccccc2)c2ccccc2)cc1 | / | 7.9µM* | / | -4 | 5 | ?
COC(=O)c1c(NC(=O)C2CCCCC2)sc2c1CCN(C(C)C)C2 | / | -11% | / | -1 | -6 | ?
Cc1ccccc1Cn1cc(NC(=O)c2noc(C(C)C)c2[N+](=O)[O-])cn1 | / | -4% | / | 0 | 3 | -3%
SMILES | Marburg entry inh | HCV inh | LASV entry inh | Cycloheximide cs | Shiga toxin inh | FMDV inh
CCOC(=O)[C@]12CCC=C1N(Cc1ccc(Cl)cc1Cl)C(=O)[C@H](CC(=O)NCCCN1CCCC1=O)C2 | / | / | / | / | / | -24%
Cc1sc2ncnc(N3CCN(Cc4ccccc4)CC3)c2c1-c1ccc(F)cc1 | 6%[46.1 µM] | ? | 3% | -8 | 2 | ?
Cc1ccc(OCCCCNC(C)(C)C)c([N+](=O)[O-])c1 | 16µM* | ? | -1% | 1 | -15 | -21%
CCCCC(=O)N1CCN(c2nc3ccc(F)cc3s2)CC1 | / | ? | / | 12 | 35* | -19%
CCOC(=O)c1ccc(NC(=O)CSc2nc3ncccc3[nH]2)cc1 | -3% | -19% | 11% | 23* | 16* | ?
COc1cc(NC(=O)COC(=O)CNC(=O)c2ccc(C)s2)cc(OC)c1 | ? | ? | -15% | 6 | -9 | 97%
